KKLEB tox = CF airway cell cytotoxicity counter-screen. activity change (cytotoxicity), % at 5 µM. AID 602141. actives 0.36% (n = 360,000). KKLEB CF airway cells viability, ATPlite luminescence, overnight; active compounds read low; cells stimulated with P. aeruginosa culture filtrate;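 active means corrected activity change at or below -50% at 5 µM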
Shn3 3UTR inh = inhibitors of Schnurri-3 3'UTR reporter in osteoblasts; Clone20 osteoblast Shn3 3'UTR firefly luciferase, 24 h; inhibition, % at 12.5 µM; actives 0.52% (n = 360,000); AID 588674;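 active means mean inhibition of at least 75% with every replicate also reaching 75%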
CF NFkB inh = cystic fibrosis NF-kB activation inhibition. KKLEB NF-kB-GFP reporter, PAF-induced, GFP fluorescence overnight. inhibition, % at 5 µM. actives 0.86% (n = 360,000). AID 588850;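 active means at least 50% inhibition at 5 µM, scaled per plate between neutral and stimulator controls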;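 further: PAF is a Pseudomonas aeruginosa culture filtrate used as stimulus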
Peg3 promoter = inhibitors of Peg3 promoter. HeLa PEG-Prom luciferase reporter, luminescence, overnight. inhibition, % at 20 µM. actives 1.7% (n = 360,000). AID 588405;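 active means inhibition of at least 50% at 20 µM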
LMP1 NFkB inh = inhibitors of Epstein-Barr LMP1-induced NF-kappaB reporter | AID 504558 | actives 0.69% (n = 350,000) | inhibition, % at 12.5 µM | LMP1-induced NF-kappaB luciferase reporter cells, luminescence; in the data active means inhibition above about 41%
HIF-2a inh = blocks HIF-2a reporter activity | 786-0 RCC cells HIF-2a reporter, luciferase luminescence, overnight | inhibition, % at 18.8 µM | actives 0.72% (n = 360,000);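 active means inhibition of the luminescence signal of 40% or more relative to plate controls, in a single-dose primary screen at 18.75 µM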
Large screens that a line does not name were inactive; ! = not active in a repeat. Rows were chosen to be rich in hits. Some 2.9% of all compounds tested hit in one or more screens of this group.

FC(F)(F)c1cccc(Oc2nc(-c3ccccc3)nnc2C(F)(F)F)c1	none
CC1CCCN(Cc2nc(Cc3ccccc3Cl)no2)C1 (centres undefined)	none
CC(/C=N/NC(=O)c1cc(-c2cccnc2)nc2c1c(C)nn2-c1ccccc1)=C\c1ccccc1	Peg3 promoter 51.5
CCSc1nsc(NC(=O)Nc2ccccc2F)n1	none
COc1cc(/C=C/C(C)=O)cc(OC)c1OC	none
CC12CN3CC(C)(CN(C1)C3c1ccc(F)cc1)C2 (centres undefined)	none
Cc1cc(C)n2nc(CC(=O)NC3CCCCCC3)nc2n1	LMP1 NFkB inh 64.4
O=C(CN1c2ccccc2Sc2ccccc21)NNC(=O)Nc1cccc(Cl)c1	Peg3 promoter 51
COc1ccc(C2(c3ccc(OC)cc3)NC(=O)N(CC(=O)NC3CCS(=O)(=O)C3)C2=O)cc1 (centres undefined)	none
CC(C)C[C@H]1CN([C@@H](Cc2ccc(O)cc2)CN2CCCC2CN2C(=S)NC[C@@H]2Cc2ccccc2)C(=S)N1CC1CCCCC1 (some centres undefined)	none (no result: KKLEB tox, Shn3 3UTR inh, CF NFkB inh, Peg3 promoter, LMP1 NFkB inh)
CCCSc1nc2c(cnn2-c2ccc(C)cc2)c(=O)[nH]1	Peg3 promoter 61
O=C(NCCN1CCN(c2ccccc2)CC1)c1ccc2c(c1)[nH]c(=S)n1c3ccccc3nc21	Peg3 promoter 50
N/C(COc1cccc(Cl)c1)=N\NS(=O)(=O)c1ccccc1	none
CCOc1ccc(-n2c(C)cc(C(=O)CCl)c2C)cc1	Peg3 promoter 111
COc1ccc(C(CCNC(C)c2ccccc2)c2ccc(F)cc2)cc1 (centres undefined)	Peg3 promoter 107
CCOC(=O)c1ccccc1NC(=O)COc1ccccc1	Peg3 promoter 68
CC(C)C(NC(=O)C12CC3CC(CC(C3)C1)C2)C(=O)N/N=C/C1=C(N2CCOCC2)C(=C\c2ccc([N+](=O)[O-])cc2)/CC1 (centres undefined)	KKLEB tox -100, CF NFkB inh 91
O=C(Nc1ccc(N2CCOCC2)cc1)Nc1ccc2nc(-c3ccco3)c(-c3ccco3)nc2c1	CF NFkB inh 70
O=C(Nc1ccccc1)Nc1cccc(Cl)c1	none
O=C(NC(Nc1ncc(S(=O)(=O)c2ccc([N+](=O)[O-])cc2)s1)(C(F)(F)F)C(F)(F)F)c1ccc(Cl)cc1	KKLEB tox -55
CCOc1cc(/C=C/c2nc3cc(C)c(C)cc3s2)ccc1OCC(=O)N1CCOCC1	none
COc1cccc(NC(=O)CSc2nc3c(sc4ccccc43)c(=O)n2CCCN2CCCC2)c1	Peg3 promoter 94
CCCNC(=O)c1cc2c(c(-c3cccc(-c4ccc(F)cc4)c3)n1)[C@H](CCO)N(S(=O)C(C)(C)C)C2 (some centres undefined)	Peg3 promoter 51 (no result: LMP1 NFkB inh)
COc1ccc(-c2oc3cccnc3c2-c2ccc(OC)nc2)cc1	none
c1ccc2sc(SCSc3nc4ccccc4s3)nc2c1	none (no result: Shn3 3UTR inh)
COC(=O)c1cccc(NC(=O)/C=C/c2ccc3c(c2)OCO3)c1	HIF-2a inh 50
C#CCOCCOCCOCCNc1nc(N2CCN(C(=O)CCCCCCCCCCNC(=O)[C@H](CCCCN)n3cc(C[C@@H](C)CC)nn3)CC2)nc(N2CCN(C(=O)CCCCCCCCCCNC(=O)[C@H](CCCN=C(N)N)n3cc(C[C@@H](C)CC)nn3)CC2)n1	Peg3 promoter 101, HIF-2a inh 41
O=C(COc1cc(O)c2c(=O)cc(-c3ccccc3)oc2c1)c1ccccc1	none
CC(C)OCCCNC(=S)Nc1ccc(S(N)(=O)=O)cc1	none
COc1ccc(-c2sc3ccc(OC)cc3c2-c2ccc(OCCN3CCOCC3)cc2)cc1	none
Cc1ccc(CNC(=O)c2cc3c(=O)n4ccccc4nc3n(Cc3ccco3)c2=N)cc1	none
COC(=O)C1=C(C)N(Cc2ccccc2)C(=NCCc2c[nH]c3ccccc23)N[C@H]1c1cccc(F)c1	Shn3 3UTR inh 98, Peg3 promoter 102
COc1ccc2cc(C)c3nnc(SCC(=O)Nc4nc(-c5ccc(F)cc5)cs4)n3c2c1	Peg3 promoter 65.5
NC(Cc1ccc(C(F)(F)F)cc1)c1csc(NC(=O)Nc2ccccc2Cc2ccccc2)n1 (centres undefined)	KKLEB tox -92, CF NFkB inh 92, Peg3 promoter 118 (no result: LMP1 NFkB inh)
COC(=O)C1=C(C)N(Cc2ccccc2)C(=NCc2cc(OC)c(OC)c(OC)c2)N[C@H]1c1ccc(Br)cc1	Peg3 promoter 106
CC1CN(c2nc(-c3ccc(Br)cc3)nnc2-c2ccccc2)CC(C)N1 (centres undefined)	Peg3 promoter 62
CCn1c(SC(C)C)nnc1-c1c[nH]c2ccccc12	LMP1 NFkB inh 84
COc1cc(N)ccc1Nc1c2ccccc2nc2ccccc12	Peg3 promoter 103 (no result: LMP1 NFkB inh)
O=C(/C(=C/O)N=Nc1ccccc1)c1ccncc1	none
c1ccc(C2(CN3CCNC[C@H]3Cc3cccc4ccccc34)CC2)cc1	Peg3 promoter 79
O=C(N/N=C/c1cccnc1)c1cc(-c2cccs2)nc2ccccc12	LMP1 NFkB inh 57.7
COc1ccc(NC(=O)C2Cc3c(-c4ccccc4)ccnc3O2)cc1OC (centres undefined)	none (no result: LMP1 NFkB inh)
Cn1cccc1/C=N/n1c(-c2ccc(Cl)cc2Cl)n[nH]c1=S	LMP1 NFkB inh 84
CC(C)(C)OC(=O)[C@H](Cc1ccccc1)NC(=O)c1nc[nH]c1C(=O)NC1CCN(C(=O)OC(C)(C)C)CC1	none
COc1ccc(CCNC(=O)c2cccn2C)cc1	none
CCN1CCN(Cc2ccc(NC(=O)c3cc(NC(=O)c4cnnc5ccccc45)cc(OC)c3)cc2C(F)(F)F)CC1	Peg3 promoter 100!
COc1ccc(NC(=O)CSc2ncnc3c2sc2ccccc23)c(OC)c1	KKLEB tox -55.4, CF NFkB inh 53.1
COc1ccc2c(c1)N(C)/C(=C/c1cccc[n+]1C)S2	Peg3 promoter 63.7
CCN(Cc1ccccc1)C(=O)CN1C(=O)COc2ccc(S(=O)(=O)NC3CCCC3)cc21	none
COc1ccc(/C=N/Nc2ccc(C(=O)O)cc2)c(OC)c1OC	none
COC(=O)CSc1nn(-c2ccc(F)cc2)c(=S)s1	none
COc1ccc(/C=C/c2c(-c3ccc(OC)cc3)oc3ccc(-c4ccc(OC)cc4)cc23)cc1	none
Cc1ccc(O)c(Nc2ncnc3ccc([N+](=O)[O-])cc23)c1	none
CC(C)(C)CCN1CCC(CN2CCNC(=O)C2=O)CC1	none
Cc1cc(C)[n+]2[nH]c(N)c(N=Nc3ccccc3)c2n1	none
COc1ccccc1NC(=O)CSc1nnc(COc2ccccc2OC)n1C	none
O=C1c2ccc3c4c(ccc(c24)C(=O)N1c1cccc(O)c1)C(=O)N(c1cccc(O)c1)C3=O	CF NFkB inh 51 (no result: Shn3 3UTR inh)
COc1cccc(/C=N/Nc2cc(Cl)nc(C)n2)c1O	none
Cc1cc(C(=O)COC(=O)Cc2ccc(Br)cc2)c(C)n1C	none
COc1ccc(C2=NS(=O)(=O)N(C)C(C(=O)N3CCOCC3)=C2)cc1OC	none
Cc1cc(NC(=O)C2CCCCC2)nc2c1c(=O)oc1ccccc12	Peg3 promoter 51
CC(C)C[C@@H](CN1CCC[C@@H]1CN1C(=S)NC[C@@H]1Cc1ccc(O)cc1)N1C[C@H](Cc2ccc(O)cc2)N(CCc2ccccc2)C1=S	Peg3 promoter 78 (no result: LMP1 NFkB inh)
